From PubChem
The list is not random: actives were taken first. Their share in the collection is about 4%.
Peg3 prom inh – Peg3 promoter-driven luciferase inhibitors, primary screen, cell-based, HeLa, luciferase luminescence; actives 1.7% (n = 360,000); inhibition, % at 20 µM; HeLa PEG-Prom luciferase reporter, overnight; AID 588405, 2011;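 active = inhibition of at least 50% at 20 µM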
TROY NFkB inh – inhibitors of TROY-driven NF-kB signaling, primary screen, Q293 LMP1-TROYcd cells, NF-kB luciferase, uHTS. Q293 LMP1-TROYcd NF-kB luciferase reporter, 4 h. inhibition, % at 10 µM. actives 0.98% (n = 360,000). AID 1347056, 2019;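 active = compounds whose plate-normalised and pattern-corrected inhibition of the luciferase reporter signal at the single screening dose is 50% or more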
CF NFkB inh – inhibitors of PAF-induced NF-kB signaling, primary screen, cell-based, GFP fluorescence, uHTS | KKLEB NF-kB-GFP reporter, GFP fluorescence overnight | inhibition, % at 5 µM | actives 0.86% (n = 360,000);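 active = at least 50% inhibition at 5 µM, scaled per plate between neutral and stimulator controls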;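 also: PAF is a Pseudomonas aeruginosa culture filtrate used as stimulus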
HIF-2a inh – HIF-2a reporter inhibitors, primary screen, luminescence, 786-0 RCC cells; actives 0.72% (n = 360,000); 786-0 RCC cells HIF-2a reporter, luciferase luminescence, overnight; AID 624352, 2012; inhibition, % at 18.8 µM;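 active = inhibition of the luminescence signal of 40% or more relative to plate controls, in a single-dose primary screen at 18.75 µM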
KKLEB cytotox – cytotoxicity in KKLEB CF airway cells, primary screen, cytotoxicity control for CF NF-kB inhibitor project, cell-based, uHTS, fluorescence assay plates | KKLEB CF airway cells viability, ATPlite luminescence, overnight; stronger effect = lower value; cells stimulated with P. aeruginosa culture filtrate | actives 0.36% (n = 360,000) | activity change (cytotoxicity), % at 5 µM;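 active = corrected activity change at or below -50% at 5 µM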
TWEAK Fn14 block – inhibitors of TWEAK-Fn14 signaling, primary screen, luciferase reporter cells, uHTS | TWEAK-stimulated Fn14 reporter cells, luciferase luminescence, 8 h | inhibition, % at 10 µM | actives 2% (n = 360,000) | AID 1159606, 2016; in the data active = inhibition above about 50%
A number is an active result; . = inactive; / = no result shown.

SMILES	Peg3 prom inh	TROY NFkB inh	CF NFkB inh	HIF-2a inh	KKLEB cytotox	TWEAK Fn14 block
Cc1ccc([N+](=O)[O-])cc1Nc1nc(N2CCCC2)nc(N2CCCC2)n1	.	.	.	.	.	52
Cc1cc(NS(=O)(=O)c2ccc(NC(=O)COc3ccc(Cl)c(C)c3)cc2)no1	.	.	.	.	.	.
Cc1cccc(-n2ncc3c(N(CCO)CCO)ncnc32)c1	.	.	.	.	.	88
C=C(C)C(O)CC/C(C)=C/Cc1c(O)ccc(C(=O)/C=C/c2ccc(O)cc2)c1O (configuration not stated)	.	65	.	.	.	.
COc1ccc2cc3cc(C(=O)NCc4ccc5c(c4)OCO5)oc3nc2c1	.	.	.	.	.	.
CC/C(=C(\c1ccccc1)c1ccc(OCCN(C)C)cc1)c1ccccc1	71	.	.	.	.	.
O=C(O)/C=C/c1cnn(-c2ccccc2)c1	.	.	.	.	.	67
COc1ccc(C2c3sc(=O)[nH]c3SC3C4CCC(C4)C23)cc1 (configuration not stated)	.	/	.	.	.	64
COc1cccc(C=NNC(=O)c2ccncc2)c1O	.	.	.	.	.	.
CCOc1ccccc1C(=O)N[C@H](C(=O)NNC(=O)c1cccs1)C(C)C	.	.	.	.	.	.
COC(=O)c1ccccc1S(=O)(=O)N(Cc1ccco1)Cc1cc2cc(OC)ccc2[nH]c1=O	.	.	.	.	.	.
CCc1[nH]nc(C(=O)NC2CCCc3c2cnn3-c2cc(C)cc(C)c2)c1C (configuration not stated)	.	58	.	.	.	.
COC(C[C@@H]1O[C@H]1[C@@H](O)COCc1ccccc1)OC	.	.	.	.	.	.
O=C(CCCCCCCCC(=O)N/N=C/c1ccco1)N/N=C/c1ccco1	.	.	.	.	.	.
CCOc1ccc2nc(NC3=NC(c4ccc(OC)cc4)CC(=O)N3)nc(C)c2c1 (configuration not stated)	62	.	.	.	.	.
C#CCOCCOCCOCCNc1nc(N2CCN(C(=O)CCCCCCCCCCNC(=O)[C@H]([C@@H](C)CC)n3cc(CCCCCN)nn3)CC2)nc(N2CCN(C(=O)CCCCCCCCCCNC(=O)[C@@H]([C@H](C)O)n3cc(C)nn3)CC2)n1	98	67	.	.	.	.
O=S(=O)(Nc1ccccc1)c1ccc(-c2cnc(C3CC3)o2)cc1	.	.	.	.	.	.
NC(=N\N=Cc1ccccc1)/C(N)=N/N=Cc1ccccc1	.	.	.	.	.	.
COc1ccc(NC(=O)CSc2nc3ccccc3c(=O)n2CCCN2CCC(C)CC2)c(OC)c1	69	.	.	.	.	.
CS(=O)(=O)N1CCCC(C(=O)NCCc2ccccc2)C1 (configuration not stated)	.	.	.	.	.	69
CCOc1ccc(OCc2ccc(C(=O)NC(C)(C)C)o2)cc1	.	.	.	.	.	.
CCCC(=O)N1CCN(c2ccc(NC(=O)c3cccs3)cc2Cl)CC1	.	.	.	.	.	.
COC(=O)c1[nH]c2ccccc2c1NC(=O)CN1CCN(C(=O)c2ccco2)CC1	.	/	.	.	.	87
O=C(COC(=O)Cc1n[nH]c(=O)c2ccccc12)NNC(=O)c1ccccc1	.	.	.	.	.	.
CC1=NNC(=O)/C1=C\c1cn(-c2ccccc2)nc1-c1ccc(F)cc1	111.5	74.6	90.9	94.0	-83.4	99.9
SMILES	Peg3 prom inh	TROY NFkB inh	CF NFkB inh	HIF-2a inh	KKLEB cytotox	TWEAK Fn14 block
Cc1ccc(NC(=O)N2CCc3ccccc32)cc1	.	.	.	.	.	65.3
O=C(NCCc1ccccc1)c1ccc(Cl)c(S(=O)(=O)N2CCCC2)c1	.	.	.	.	.	.
COc1ccc(/C=N/NC(=O)C(C)n2cnc3ccccc3c2=O)cc1 (configuration not stated)	.	.	.	.	.	.
Cc1cn([C@H]2C[C@H](O)[C@@H](/C=C/C(=O)NCCc3ccc4ccccc4c3)O2)c(=O)[nH]c1=O	.	.	.	.	.	.
O=C(O)c1cccc(-n2c(O)c(C=C3N=c4ccccc4=N3)sc2=S)c1	.	.	.	.	.	.
CCOC(=O)N1CCC(N2C(=O)c3ccccc3C2Nc2ccc3c(c2)OCCO3)CC1 (configuration not stated)	.	65	.	.	.	85
Cc1nc(SCC(=O)c2ccc(F)c(F)c2)[nH]c(=O)c1Oc1ccc(Cl)cc1	.	53	.	.	.	.
FC(F)(F)c1cccc(Cn2nnnc2-c2cccc(C(F)(F)F)c2)c1	.	.	.	.	.	.
O=C1c2cc([N+](=O)[O-])ccc2-c2cc(Br)c(N=C(NO)C(F)(F)F)cc21	97.2	79.0	.	.	.	.
CCOP(=O)(OCC)C(NC(=O)Nc1c(C)cc(C)cc1C)c1ccccc1 (configuration not stated)	.	.	.	.	.	.
O=C(CNS(=O)(=O)c1ccc(Br)cc1)NCc1ccncc1	.	.	.	.	.	.
COc1cc(/C=N/NC(=O)C(=O)/C=C2\NC3(CCCC3)Cc3ccccc32)ccc1O	.	.	.	.	.	.
S=C(NCCN(C1CCCCC1)C1CCCC1)Nc1cccc(Cl)c1	.	.	.	.	.	.
Cc1c(C#N)c(NC(=O)CCl)n(Cc2ccc(F)cc2)c1C	57.6	.	72.7	.	-58.4	.
CCc1ccc2nc(N(CCCN(C)C)C(=O)c3ccc(S(=O)(=O)N4CCCc5ccccc54)cc3)sc2c1	106.1	.	.	.	.	.
O=C(NCc1ccc(F)cc1)C1CC(=O)N(C2CCCC2)C1 (configuration not stated)	.	.	.	.	.	.
COc1ccc(CCNC(=O)c2cc([N+](=O)[O-])ccc2N2CCOCC2)cc1	.	.	.	.	.	.
COc1ccc(CC(N)c2csc(NC(=O)c3ccccc3)n2)cc1 (configuration not stated)	.	.	.	.	.	.
Cc1ccc(OCC(=O)Nc2ccc(Cl)cc2)c(-n2nc3ccccc3n2)c1	.	.	70	.	-70	.
Cc1ccc(C(C)C)c(OCc2ccc(C(=O)N/N=C/c3cccc(O)c3O)cc2)c1	.	.	.	71.0	.	.
O=C(CN1C(=O)NC(Cc2ccccc2)C1=O)Nc1ccccc1 (configuration not stated)	.	/	.	.	.	96.8
CC1CC(=O)c2c(cc3c(-c4c(O)cc(O)c5c(O)c6c(cc45)OC(C)CC6=O)c(O)cc(O)c3c2O)O1 (configuration not stated)	105	.	53	91	.	78
COc1ccc([N+](=O)[O-])cc1N(CC(O)CN(C)C)S(=O)(=O)c1ccc(C)cc1 (configuration not stated)	.	.	.	.	.	.
